# Results from the supplement of paper PMC10646978.
# ± gives the standard deviation.
# Assays:
# Settings in all cases: modulator concentration 10 µM
# [1] = tested on: RAW-Dual (murine macrophage reporter line); assay: NF-kB reporter (SEAP) activity fold change vs agonist alone; higher = enhanced NF-kB activity
# How it was run: (§1)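 RAW-Dual murine macrophage reporter cells were plated at 50 000 per well in 384-well plates, pin-transferred compound to 10 μM final, and pre-incubated for 1 hour at 37 °C before a PRR agonist was added and the cells incubated overnight. NF-κB activity was read from supernatant SEAP with QUANTI-Blue at 620 nm absorbance, and IRF activity from Lucia luciferase with QUANTI-Luc by luminescence. Each signal was expressed as fold change by dividing by the mean agonist-only control on the same plate. Two replicate plates were averaged, with errors obtained by propagation.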
# [2] = tested on: RAW-Dual (murine macrophage reporter line); assay: IRF reporter (Lucia luciferase) activity fold change vs agonist alone; higher = enhanced IRF activity
# How it was run: as §1
# [3] = tested on: RAW-Dual (murine macrophage reporter line); assay: viability score (confluency relative to resting cells, overnight) (fraction); higher = more viable, active = viable (0.7 or more)
# How it was run: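 A compound met the cutoff when both of two confluency masks exceeded 70% of resting cells. Those masks were made with IncuCyte software from IncuCyte images of RAW-Dual macrophages treated overnight at 10 μM final. This is the basis of the viability score, which is confluency relative to resting cells.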
# [4] = agonist: CpG ODN 1826 0.5 ug/mL
SMILES,"NF-kB reporter [1, 4]",NF-kB reporter ([1]; agonist: LPS 0.1 ug/mL),NF-kB reporter ([1]; agonist: MPLA […]),IRF reporter ([2]; agonist: 3'3'-cGAMP 10 ug/mL),IRF reporter ([2]; agonist: LPS 0.1 ug/mL),IRF reporter ([2]; agonist: MPLA […]),viability score [3]
COc1cccc(-c2csc(C(C#N)=CNc3cc(Cl)ccc3OC)n2)c1,0.939 ± 0.096,1.06 ± 0.083,0.963 ± 0.093,0.964 ± 0.024,1.24 ± 0.21,1.01 ± 0.26,1.01 (active)
Cc1ccc(S(=O)(=O)n2nc(C)c(C)c2C)cc1C,0.929 ± 0.047,1.11 ± 0.11,1.05 ± 0.068,1.07 ± 0.068,1.2 ± 0.16,1.26 ± 0.34,1.01 (active)
CCOC(=O)n1ccn(C)c1=S,1.26 ± 0.21,1.04 ± 0.33,0.909 ± 0.067,0.913 ± 0.03,1.18 ± 0.48,1.11 ± 0.09,0.992 (active)
O=C(c1ccccc1)c1ccc2n1CCC2C(=O)O (stereo unspecified),0.921 ± 0.13,1.09 ± 0.14,0.895 ± 0.073,0.94 ± 0.048,1.15 ± 0.26,1.04 ± 0.16,0.996 (active)
CCOc1ccc(C(CN)N2CCOCC2)cc1 (stereo unspecified),1.07 ± 0.048,0.934 ± 0.079,1.08 ± 0.075,0.943 ± 0.046,1.33 ± 0.28,1.29 ± 0.44,0.941 (active)
CCCc1nn(C)c2c(=O)[nH]c(-c3cc(S(=O)(=O)N4CCN(C)CC4)ccc3OCC)nc12,0.951 ± 0.23,1.03 ± 0.07,1 ± 0.068,0.928 ± 0.036,1.25 ± 0.16,1.37 ± 0.22,0.986 (active)
O=C(O)c1ccccc1,1.07 ± 0.21,1.24 ± 0.38,0.974 ± 0.089,0.933 ± 0.029,1.46 ± 0.34,1.33 ± 0.1,0.998 (active)
CC(=O)N(C1=C(Nc2ccccc2)C(=O)c2ccccc2C1=O)c1ccccc1,2.44 ± 0.19,1.52 ± 0.098,2.64 ± 0.16,2.12 ± 0.063,5.77 ± 0.43,3.69 ± 0.39,0.334 (inactive)
COC(=O)C1=CN(CC2CCCO2)C=C(C(=O)OC)C1c1ccccc1Cl (stereo unspecified),1.67 ± 0.13,1.21 ± 0.069,2.32 ± 0.14,0.796 ± 0.051,0.845 ± 0.066,0.686 ± 0.043,0.982 (active)
Cc1cc(=O)n(CC(=O)N2CCC(c3ccccc3F)S(=O)(=O)CC2)cn1 (stereo unspecified),1.01 ± 0.06,1.07 ± 0.084,0.953 ± 0.09,1 ± 0.063,1.12 ± 0.081,1.04 ± 0.091,1 (active)
CC(=O)c1ccc(NC(=O)c2ccccc2C(=O)O)cc1,1.27 ± 0.12,1.14 ± 0.1,1.08 ± 0.12,0.903 ± 0.11,1.14 ± 0.13,1.31 ± 0.29,1 (active)
O=C1[C@H](CC[C@H](O)c2ccc(F)cc2)[C@@H](c2ccc(O)cc2)N1c1ccc(F)cc1,1.11 ± 0.11,1.05 ± 0.051,1.29 ± 0.12,0.927 ± 0.063,0.98 ± 0.084,1.21 ± 0.11,0.97 (active)
CC(=Cc1ccccc1)CN1CC(C)OC(C)C1 (stereo unspecified),0.788 ± 0.063,0.788 ± 0.05,1.04 ± 0.12,0.933 ± 0.044,1.28 ± 0.074,1.47 ± 0.17,0.956 (active)
Cc1ccc(C(=O)N2N=C(c3ccc(Cl)cc3)CC2(O)C(F)(F)F)o1 (stereo unspecified),0.721 ± 0.06,0.82 ± 0.054,0.974 ± 0.097,0.975 ± 0.06,1.33 ± 0.077,1.42 ± 0.16,1 (active)
C1CCC(N2NC2C2NN2C2CCCCC2)CC1 (stereo unspecified),1.01 ± 0.22,1.03 ± 0.11,0.964 ± 0.091,0.938 ± 0.024,1.23 ± 0.19,1.05 ± 0.11,1.01 (active)
CC(C)(C)C(=O)OCOP(=O)(COCCn1cnc2c(N)ncnc21)OCOC(=O)C(C)(C)C,1.69 ± 0.25,1.36 ± 0.11,1.65 ± 0.1,1.81 ± 0.096,5.89 ± 0.5,3.2 ± 0.43,0.788 (active)
COc1ccc(OC)c(C=NNC(=O)c2cc(C)oc2C)c1,0.912 ± 0.16,0.925 ± 0.098,0.877 ± 0.067,0.936 ± 0.044,1.26 ± 0.22,1.25 ± 0.2,0.566 (inactive)
CC12CCC(CC1)C(C)(C)O2,1.17 ± 0.28,1.05 ± 0.14,0.968 ± 0.074,0.956 ± 0.033,1.21 ± 0.15,1.15 ± 0.12,0.994 (active)
